# Test results as given in PubChem BioAssay.
# “And” between values parts separate entries of the source, which are not always exact repeats. Identical values can stand only once. The source made the active and inactive calls. Cut-off read from the data, not from the text of the source, unless noted: active = inhibition above about 80%; inactive = the rest.
# Tests used:
# [1] = HTB85 osteosarcoma cell growth inhibition, synergistic combos for chromothripsis tumors, BGB or cisplatin IC20 combos (AID 1671453); conditions: HTB85 osteosarcoma cells, drug combinations, stronger effect = higher value;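 note: cells exposed for 96 hours before readout; 0% = vehicle DMSO and 100% = high DMSO killing control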
# [2] = CRL2098 osteosarcoma cell growth inhibition, synergistic combos for chromothripsis tumors, BGB or cisplatin IC20 combos (AID 1671454); conditions: CRL2098 osteosarcoma cells, drug combinations, stronger effect = higher value;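 note: cells exposed for 96 h before readout; 0% = vehicle DMSO and 100% = killing by high DMSO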
# [3] = HD-MB03 medulloblastoma cell growth inhibition, synergistic combos for chromothripsis tumors, BGB or cisplatin IC20 combos (AID 1671455; in the data active = inhibition above about 83%;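 note: 0% = vehicle DMSO and 100% = high DMSO as cytotoxic control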); conditions: HD-MB03 medulloblastoma cells, stronger effect = higher value
# [4] = UWB1.289 ovarian carcinoma cell growth inhibition, synergistic combos for chromothripsis tumors, BGB or cisplatin combos (AID 1671456); conditions: UWB1.289 ovarian carcinoma cells, stronger effect = higher value;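 note: cells exposed to compound for four days; 0% = vehicle DMSO and 100% = killing by high DMSO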
# [5] = LFS_MB_2R medulloblastoma cell growth inhibition, synergistic combos for chromothripsis tumors, cisplatin combos (AID 1671457); conditions: LFS_MB_2R medulloblastoma cells, stronger effect = higher value;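 note: cells exposed to compound for four days before readout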
# [6] = MDA-MB-436 breast carcinoma cell growth inhibition, synergistic combos for chromothripsis tumors, BGB or cisplatin combos (AID 1671458; call rule not given here;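 note: cells exposed for 96 hours; 0% = vehicle DMSO and 100% = killing by high DMSO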); conditions: MDA-MB-436 breast carcinoma growth inhibition, drug combinations, stronger effect = higher value
# [7] = UWB1.289_BRCA1 ovarian cancer growth, cell-based, BGB or cisplatin combinations (AID 1671459); conditions: UWB1.289 BRCA1 ovarian carcinoma, drug combinations, stronger effect = higher value
# [8] = human astrocyte viability loss, single and combined drugs, cytotoxicity control for chromothriptic childhood tumor combination screen, cell-based, BGB or cisplatin IC20 combos (AID 1671460); conditions: Human astrocytes, drug combinations, stronger effect = higher value;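 note: cells exposed to compounds for 96 hours before viability readout; 0% = vehicle and 100% = killing control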
# [9] = growth inhibition of BT084 medulloblastoma cells, cell-based, ICGC_MB145, cisplatin and BGB IC40 combos (AID 1671461); conditions: drug combinations, stronger effect = higher value;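 note: cells exposed to drugs for 96 hours; 0% = vehicle DMSO and 100% = high DMSO full killing control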
# [10] = growth inhibition of RCMB18 medulloblastoma cells, cell-based, cisplatin and BGB IC40 combos (AID 1671462); conditions: stronger effect = higher value;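 note: cells exposed to compound for four days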
# [11] = growth inhibition of CRL1545 osteosarcoma cells, cell-based, cisplatin and BGB IC20 combos (AID 1671464); conditions: stronger effect = higher value;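 note: cells exposed to compound for 96 hours before readout; 0% = vehicle DMSO and 100% = high DMSO killing control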
# [12] = measured here: combination with cisplatin, at 0.5 µM
smiles,measurement,setting,value
Nc1ccccc1NC(=O)c1ccc(CNC(=O)OCc2cccnc2)cc1,inhibition,"[1]; measured here: with BGB IC20, at 0.5 µM",48% and 25.2%
same,inhibition,"[1]; measured here: with BGB IC20, at 5 µM",97.7% and 98.3%
same,inhibition,"[1]; measured here: with cisplatin IC20, at 0.5 µM",80.3% and 42.5%
same,inhibition,"[1]; measured here: with cisplatin IC20, at 5 µM",99.8% and 98.9%
same,inhibition,"[1]; single agent, at 5 µM",99.3% and 97.6%
same,inhibition,[2]; at 0.5 µM,0.19% (inactive) and -6.59% (inactive)
same,inhibition,"[2]; measured here: combination with BGB at IC20, at 0.5 µM",-0.645% and -36.5%
same,inhibition,"[2]; measured here: combination with cisplatin at IC20, at 0.5 µM",30.1% and 43.8%
same,inhibition,[3]; at 0.5 µM,42.6% (inactive) and 20.9% (inactive)
same,inhibition,"[3]; measured here: combo with BGB at IC20, at 0.5 µM",34.7% and 26.6%
same,inhibition,"[3]; measured here: combo with cisplatin at IC20, at 0.5 µM",87.6% and 25.8%
same,inhibition,[4]; at 0.5 µM,18.2% (inactive) and 10.7% (inactive)
same,inhibition,"[4]; measured here: inhibition with BGB combination, at 0.05 µM",0.005% and -12.1%
same,inhibition,"[4]; measured here: inhibition with cisplatin combination, at 0.05 µM",-11.8% and 3.27%
same,inhibition,[5]; at 0.5 µM,39.2% (inactive) and 22.4% (inactive)
same,inhibition,[5]; [12],66.8% and 38.1%
same,inhibition,"[5]; measured here: combination with cisplatin, at 5 µM",99.8% and 92.3%
same,inhibition,[6]; at 0.5 µM,18.4% (inactive) and 2.92% (inactive)
same,inhibition,"[6]; measured here: BGB combination, at 0.5 µM",16.3% and -2.7%
same,inhibition,"[6]; measured here: BGB combination, at 5 µM",55.1% and 44.4%
same,inhibition,"[6]; measured here: cisplatin combination, at 0.5 µM",15.5% and -5.2%
same,inhibition,"[6]; measured here: cisplatin combination, at 5 µM",49.1% and 36.5%
same,inhibition,"[7]; BGB combination, concentration series, at 5 µM",98.1% and 86.1%
same,inhibition,[7]; at 0.5 µM,28.5% (inactive) and 10.5% (inactive)
same,inhibition,"[7]; cisplatin combination, concentration series, at 5 µM",104% and 98.8%
same,inhibition,[8]; at 0.5 µM,5.28% (inactive) and 8.78% (inactive)
same,inhibition,"[8]; measured here: combo with BGB IC20, at 0.5 µM",3.25% and 5.25%
same,inhibition,"[8]; measured here: combo with cisplatin IC20, at 0.5 µM",2.55% and 12.8%
same,inhibition,[9]; at 0.5 µM,46.5% (inactive) and 28.3% (inactive)
same,inhibition,"[9]; cisplatin combination, at 0.5 µM",67% and 52.4%
same,inhibition,"[9]; cisplatin combination, at 5 µM",97.3% and 96.5%
same,inhibition,"[9]; measured here: BGB IC40 combination 0.05 uM, at 0.05 µM",51.3% and 7.15%
same,inhibition,"[9]; single agent, at 5 µM",87.5% and 72.2%
same,inhibition,[10]; at 0.5 µM,49.1% (inactive) and 37.1% (inactive)
same,inhibition,"[10]; cisplatin combo, at 5 µM",94.3% and 95%
same,inhibition,"[10]; measured here: BGB IC40 combination, at 0.05 µM",11.6% and 4.4%
same,inhibition,[10]; [12],71.2% and 58%
same,inhibition,"[10]; single agent, at 5 µM",95.5% and 86.6%
same,inhibition,[11]; at 0.5 µM,74.5% (inactive) and 39.4% (inactive)
same,inhibition,"[11]; measured here: with BGB IC20 combination, at 0.5 µM",71.4% and 25.4%
same,inhibition,"[11]; measured here: with cisplatin IC20 combination, at 0.5 µM",76.1% and 45.2%
same,inhibition,"[11]; single agent, at 0.05 µM",28.6% and -12.8%
same,inhibition,"[11]; single agent, at 5 µM",73.7% and 44.8%
